# Experimental data published in the supplement of paper PMC8975748.
# System: Saccharomyces cerevisiae BY4741 SeMeCo community
# Assay: z-score of subpopulation abundance vs DMSO median, subpopulation auxotrophic for HL; higher = larger share of this subpopulation than in DMSO controls
# Conditions: 10 µM; 24 h; SM minimal medium; subpopulation (auxotrophy): HL
# Method in brief: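 A Saccharomyces cerevisiae BY4741 community carried four plasmids, each restoring one auxotrophy and encoding a distinct fluorescent protein. It was pre-grown overnight to OD600 1.0, diluted to 0.3, and 70 µl was added to 384-well plates acoustically predosed with library drugs (10 µM final), then grown 24 h in minimal SM medium. Cells were paraformaldehyde-fixed and imaged by automated confocal microscopy, with single-auxotroph fluorescent strains setting thresholds and autofluorescence correction. Each subpopulation's abundance was scored as a z-score against the vehicle-well median.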
row,Structure (SMILES),z-score of subpopulation abundance
1,CCCCCOc1ccc(-c2ccc(-c3ccc(C(=O)N[C@H]4C[C@@H](O)[C@@H](O)NC(=O)[C@@H]5[C@@H](O)[C@@H](C)CN5C(=O)[C@H]([C@@H](C)O)NC(=O)[C@H]([C@H](O)[C@@H](O)c5ccc(O)cc5)NC(=O)[C@@H]5C[C@@H](O)CN5C(=O)[C@H]([C@@H](C)O)NC4=O)cc3)cc2)cc1,31.2
2,Cc1ccnc(NS(=O)(=O)c2ccc(N)cc2)n1 [Sulfamerazine],0.86
3,O=C(O)c1cc(-c2ccc(F)cc2F)ccc1O [Diflunisal],-0.87
4,C[C@@H]1[C@H](O)[C@@H](C)/C=C/C=C/C=C/C=C/C=C/C=C/C=C/[C@H](O[C@@H]2O[C@H](C)[C@@H](O)[C@H](N)[C@@H]2O)C[C@@H]2O[C@](O)(C[C@@H](O)C[C@@H](O)[C@H](O)CC[C@@H](O)C[C@@H](O)CC(=O)O[C@H]1C)C[C@H](O)[C@H]2C(=O)O [Amphotericin B],8.48
5,CO/N=C(\C(=O)N[C@@H]1C(=O)N2C(C(=O)O)=CCS[C@H]12)c1csc(N)n1 [Ceftizoxime sodium],-0.66
6,CC(C)(O/N=C(\C(=O)N[C@@H]1C(=O)N2C(C(=O)[O-])=C(C[n+]3ccccc3)CS[C@H]12)c1csc(N)n1)C(=O)O [Ceftazidime],0.02
7,C[C@@H]1C/C=C/C=C/C=C/C=C/[C@H](O[C@@H]2O[C@H](C)[C@@H](O)[C@H](N)[C@@H]2O)C[C@@H]2O[C@](O)(C[C@@H](O)C[C@H]3O[C@@H]3/C=C/C(=O)O1)C[C@H](O)[C@H]2C(=O)O [Natamycin],22.5
